According to PubChem BioAssay (NCATS):
Inconclusive results are not listed. Activity calls are given as the source filed them. The call rests on the fitted dose curve; in most records, active means well fitted curve in the direction sought with a large enough effect; inconclusive means small, poorly fitted or top-dose-only effect, or another doubt; inactive means no such curve, though single readings can be large; an effect the other way counts as inactive or inconclusive.

How the values were obtained:
[1] = Cellular Toxicity (caspase-3) N2a (AID 665);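 further: compound exposure lasted 16 h at 37 °C before readout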
Outline: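 Mouse N2a neuroblastoma cells (1500/well) were treated with compounds for 16 h at 37 °C, then caspase-3/7 activity was read by Caspase-Glo luminescence after 1 h at room temperature. Data were normalized to DMSO and 10 uM staurosporine; AC50 from Hill fits.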

[2] = Cellular Toxicity (caspase-3) NIH 3T3 (AID 666);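 further: caspase signal read after 16 h compound exposure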
Outline: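 Mouse NIH 3T3 fibroblasts (1000 cells/well) were treated with compound for 16 hr at 37°C in complete medium; caspase-3/7 activity was read by Caspase-Glo luminescence. Normalized to DMSO and 100 uM tamoxifen; AC50 from Hill fits.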

[3] = Cellular Toxicity (caspase-3) Renal Proximal Tubule (AID 667);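 further: cells exposed to compound for 16 hours at 37 °C before detection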
Outline: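 Primary rat proximal tubule cells, 1000/well, 5 h plating at 37 °C, then compound 16 h at 37 °C. Caspase-Glo 3/7 reagent, 1 h RT, luminescence. Normalized to DMSO (basal) and 10 uM staurosporine (100%); Hill-fit AC50.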

[4] = Cell Viability - LYMP2-001 (AID 921); further: series mostly up to about 92 µM; nearly all actives have a fitted effect of over 70% in size
Outline: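 Human lymphoblastoid cells (Coriell), 2500 per well, were preincubated 5 hr at 37 C, then exposed to compounds in complete medium for 24 hr at 37 C. Cellular ATP was read by CellTiter-Glo luminescence; AC50 from Hill fits of concentration-response data.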

[5] = MultiTox-Fluor Cytotoxicity Assay - LYMP1-001 - Dead Cells (AID 946)
Outline: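 AC50 from Hill fit of concentration-response; data normalized to DMSO (basal) and 15 uM tetraoctylammonium bromide (100%). LYMP1-001 lymphoblastoid cells, 2500/well, 16 hr compound at 37 C; dead-cell protease fluorescence, Ex/Em 485/520.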

[6] = MultiTox-Fluor Cytotoxicity Assay - LYMP1-001 - Live Cells (AID 947)
[7] = Cell Viability - LYMP1-002 - Assay at 16 hr (AID 948)
Outline: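 Human lymphoblastoid cells (LYMP1-002), 2500/well, were preincubated 5 hr at 37 C, then exposed to compounds for 16 hr at 37 C in complete medium. Cellular ATP was read by CellTiter-Glo luminescence after 30 min at room temperature; AC50 from Hill fits.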

[8] = MultiTox-Fluor Cytotoxicity Assay - LYMP1-002 - Live Cells (AID 955)
Outline: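 Human lymphoblastoid LYMP1-002 cells, 2500/well in complete medium, rested 5 hr at 37 C, then exposed to compounds for 16 hr at 37 C. Live-cell protease cleavage of GF-AFC read by fluorescence (Ex/Em 405/510) after 60 min at room temperature; AC50 from Hill fits.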

[9] = MultiTox-Fluor Cytotoxicity Assay - LYMP1-002 - Dead Cells (AID 960); further: nearly all actives have a fitted effect of over 60% in size
Outline: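 Human lymphoblastoid cells (LYMP1-002), 2500/well in complete medium, were exposed to compounds for 16 hr at 37 C. Dead-cell protease activity was read as bis-AAF-R110 fluorescence (Ex/Em 485/520), normalized to DMSO and 15 uM tetraoctylammonium bromide; AC50 from Hill fits.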

[10] = MultiTox-Fluor Cytotoxicity Assay - LYMP1-003 - Dead Cells (AID 961); further: nearly all actives have a fitted effect of over 70% in size
Outline: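 Human lymphoblastoid LYMP1-003 cells (2500/well) were treated with compounds for 16 hr at 37 C in complete medium. Dead-cell protease release was read by bis-AAF-R110 fluorescence (Ex/Em 485/520). AC50 came from Hill fits, normalized to DMSO and 15 uM tetraoctylammonium bromide.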

[11] = MultiTox-Fluor Cytotoxicity Assay - LYMP1-003 - Live Cells (AID 962);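 further: cytotoxic hits lower the live-cell protease signal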
Outline: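 LYMP1-003 human lymphoblastoid cells (2500/well) in complete medium were preincubated 5 hr at 37 C, then exposed to compounds for 16 hr at 37 C. Live-cell protease cleavage of GF-AFC read by fluorescence (Ex/Em 405/510); AC50 from Hill fits.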

[12] = Cell Viability - LYMP1-003 - Assay at 24 hr (AID 963)
Outline: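 Human lymphoblastoid LYMP1-003 cells (2500/well) were rested 5 hr at 37 C, then exposed to compounds in complete medium for 24 hr at 37 C. Cellular ATP was quantified by CellTiter-Glo luminescence, and AC50 values came from Hill fits of concentration-response data.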

[13] = Cell Viability - LYMP1-003 - Assay at 40 hr (AID 964); further: series mostly up to about 92 µM; nearly all actives have a fitted effect of over 60% in size
Outline: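 Human lymphoblastoid LYMP1-003 cells, 2500/well in complete medium, rested 5 hr at 37 C, then exposed to compounds for 40 hr at 37 C. Viability read as intracellular ATP by CellTiter-Glo luminescence; AC50 from Hill fits of concentration-response data.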

[14] = Cell Viability - LYMP2-003 (AID 965);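 further: cells exposed to compounds for 24 h before reading; nearly all actives have a fitted effect of over 50% in size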
Outline: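 Human lymphoblastoid cells (2500/well) were pre-incubated 5 hr at 37 C, then exposed to compounds over a concentration range for 24 hr at 37 C. Intracellular ATP was read by CellTiter-Glo luminescence; AC50 came from Hill-equation fits.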

[15] = Cell Viability - LYMP2-004 (AID 966); further: nearly all actives have a fitted effect of over 65% in size
Outline: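 Human lymphoblastoid cells (2500/well) in complete medium were treated with compounds for 24 hr at 37 C, then intracellular ATP was measured by CellTiter-Glo luminescence. AC50 values came from Hill-equation fits of concentration-response data.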

[16] = Cell Viability - LYMP2-005 (AID 967); further: series mostly up to about 92 µM
Outline: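 CellTiter-Glo luminescence (cellular ATP) read-out; LYMP2-005 lymphoblastoid cells, 2500/well, 5 h pre-incubation, then 24 h compound exposure at 37 C in complete medium. Tetraoctylammonium bromide positive control; AC50 by standard Hill fit.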

[17] = Cell Viability - LYMP2-009 (AID 968); further: series mostly up to about 92 µM; nearly all actives have a fitted effect of over 55% in size
[18] = Cell Viability - LYMP2-011 (AID 969); further: nearly all actives have a fitted effect of over 60% in size
Outline: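 Human lymphoblastoid cells (2500/well) were plated in complete medium, preincubated 5 hr at 37 C, then exposed to compounds for 24 hr at 37 C. Intracellular ATP was read by CellTiter-Glo luminescence, and AC50 came from Hill-equation concentration-response fits.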

[19] = Cell Viability - LYMP2-013 (AID 970); further: series mostly up to about 92 µM; nearly all actives have a fitted effect of over 55% in size
Outline: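 Human lymphoblastoid cells, 2500/well, were preincubated 5 hr at 37 C, then treated with compounds for 24 hr at 37 C in complete medium. Intracellular ATP was read by CellTiter-Glo luminescence; AC50 from Hill-equation fits of concentration-response data.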

[20] = Cell Viability - LYMP2-015 (AID 971); further: nearly all actives have a fitted effect of over 55% in size
Outline: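 Human lymphoblastoid cells (2500/well) in complete medium were preincubated 5 hr at 37 C, then compound-treated 24 hr at 37 C. Intracellular ATP was read by CellTiter-Glo luminescence after 30 min at room temperature; AC50 came from Hill-equation concentration-response fits.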

[21] = Cell Viability - LYMP2-017 (AID 972); further: series mostly up to about 92 µM; nearly all actives have a fitted effect of over 55% in size
Outline: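 Human lymphoblastoid cells (2500/well) were seeded in complete medium, held 5 hr at 37 C, then exposed to compounds for 24 hr at 37 C. Intracellular ATP was read by CellTiter-Glo luminescence after 30 min at room temperature, with AC50 values from Hill-equation fits.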

[22] = Cell Viability - LYMP2-021 (AID 974)
Outline: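 Human lymphoblastoid cells (2500/well) were preincubated 5 hr at 37 C, then exposed to compounds for 24 hr at 37 C in complete medium. Intracellular ATP was read by CellTiter-Glo luminescence; AC50 came from Hill-equation fits of concentration-response data.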

[23] = Cell Viability - LYMP2-023 (AID 975)
Outline: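 Human lymphoblastoid cells (2500/well) were preincubated 5 hr at 37 C, then exposed to compounds for 24 hr at 37 C in complete medium. Cellular ATP was read by CellTiter-Glo luminescence, and AC50 came from Hill-equation fits.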

[24] = Cell Viability - LYMP2-002 (AID 977); further: series mostly up to about 92 µM
Outline: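 Luminescent ATP readout (CellTiter-Glo, 30 min room temperature) after 24 h compound exposure at 37 C of a human lymphoblastoid line, 2500 cells/well. AC50 values derived by standard Hill fitting of qHTS concentration-response data.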

Measured: Potency

COC(=O)c1ccccc1C(=O)OC
inactive: all assays above
